# Experimental data taken from PubChem BioAssay (NCATS).
# Values without a mark were called inactive. The source made the active and inactive calls. Unless noted, calls come from the whole dose curve; as a rule, active = well fitted curve in the direction sought with a large enough effect; inconclusive = small, poorly fitted or top-dose-only effect, or another doubt; inactive = no such curve, though single readings can be large; an effect the other way counts as inactive or inconclusive.
# Columns and labels:
# [1] = biological target: Estrogen receptor (Homo sapiens) (UniProt P03372); assay: qHTS assay for small molecule antagonists of estrogen receptor alpha signaling (AID 588513; active = well fitted curve in the direction sought with a large enough effect in the signal ratio, with a control signal flat, not every such curve was filed as active; inconclusive = small, poorly fitted or top-dose-only effect, or effect the other way, or a change in a side signal; inactive = no such curve, though single readings can be large or run the other way; the % refers to the signal ratio; note: potency is the fitted concentration of half-maximal effect)
# Procedure, shortened: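 Cells were plated at 5000/well and incubated 4 h at 37 C. Compounds were added as 1:2 dilution series, duplicates. 17-beta-estradiol (0.5nM final) was added for 18 h before CCF4 detection.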
# [2] = biological target: Vitamin D3 receptor (Homo sapiens) (UniProt P11473); assay: qHTS assay for small molecule antagonists of vitamin D receptor signaling (AID 588541; calls by dose curve; note: potency is the fitted concentration of half-maximal effect)
# Procedure, shortened: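 VDR-UAS-bla HEK293T cells (2000/well, 2% charcoal-stripped FBS) were treated with titrated compounds plus 1-alpha,25-dihydroxyvitamin D3 (50 nM or 3 nM final) for 16 h at 37 C. CCF4 beta-lactamase fluorescence was read; Hill fits gave IC50.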
# [3] = biological target: Voltage-gated inwardly rectifying potassium channel KCNH2 (Homo sapiens) (UniProt Q12809); assay: qHTS Assay for Small Molecule Inhibitors of the Human hERG Channel Activity (AID 588834);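 note: U2OS cells transduced with hERG by BacMam; top concentration of the series differs between compounds; % is set by controls: 0 for no effect and ±100 for the full control effect; lower thallium flux fluorescence means stronger hERG block; nearly all actives have a fitted effect of over 50% in size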
# Procedure, shortened: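 Cells were infected with hERG-BacMam virus for 4 hrs at room temperature, grown overnight, then seeded at 2000/well. After dye loading and roughly 10 min compound treatment, thallium influx was triggered and fluorescence recorded.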
# [4] = qHTS assay for small molecule disruptors of the mitochondrial membrane potential - 1 hr assay (AID 651754; calls by dose curve; note: potency is the fitted concentration of half-maximal effect; nearly all actives have a fitted effect of over 35% in size)
# Procedure, shortened: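 Read-out: dye fluorescence at 490 nm ex/535 nm em (monomers) and 540 nm ex/590 nm em (aggregates) in HepG2 cells. Compound exposure 1 hr at 37C, followed by 30 min dye loading.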
# [5] = qHTS assay for small molecule disruptors of the mitochondrial membrane potential - 5 hr assay (AID 651755; calls by dose curve; note: potency is the fitted concentration of half-maximal effect; nearly all actives have a fitted effect of over 40% in size); details: JC-1-type ratio dye
# Procedure, shortened: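 Seed HepG2 overnight, add compound, incubate 5 hr at 37C and 5% CO2, stain 30 min with Mito-MPS, then measure monomer (490/535 nm) and aggregate (540/590 nm) fluorescence.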
# [6] = qHTS assay for environmental chemicals that activate the Aryl hydrocarbon Receptor (AhR) signaling pathway (AID 651777); details: 1A2-DRE human hepatoma cells, luciferase, 24 h; hits give high values; note: % of control where 0% means no effect; nearly all actives have a fitted effect of over 15% in size
# Procedure, shortened: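 Reporter gene assay: hepatoma cells with DRE/CYP1A2-luciferase, 24 hr compound incubation at 37 C, 5% CO2, luminescence after One-Glo (30 min, RT).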
# [7] = biological target: Peroxisome proliferator-activated receptor alpha (Homo sapiens) (UniProt Q07869); assay: qHTS assay for small molecule agonists of the peroxisome proliferator-activated receptor alpha (PPARalpha) signaling pathway (AID 651778); details: PathHunter PPARalpha complementation, chemiluminescence, 6 h; hits give high values; note: % of control where 0% means no effect
# Procedure, shortened: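 Cells plated at 2,000/well and held overnight at 37 C, 5% CO2, then compound added by pin tool for 6 hr; after PathHunter detection reagent and 60 min at room temperature, chemiluminescence from enzyme complementation was read.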
# [8] = biological target: Nuclear receptor ROR-gamma (Homo sapiens) (UniProt P51449); assay: qHTS assay for small molecule antagonists of the retinoid-related orphan receptor gamma (ROR-gamma) signaling pathway (AID 651802); details: ROR-gamma antagonist cell reporter assay; note: potency is the fitted concentration of half-maximal effect; nearly all actives have a fitted effect of over 60% in size
# Procedure, shortened: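 Luciferase read-out: ONE-Glo luminescence after 30 min at room temperature, following 16hr doxycycline induction at 37C, 5% CO2 of CHO cells with TET-inducible ROR and RORE-LUC reporter; decreased luminescence = reduced reporter activity.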
# [9] = qHTS assay for small molecule antagonists of the retinoid-related orphan receptor gamma (ROR-gamma) signaling pathway - cell viability counter screen (AID 720652; active = well fitted curve in the direction sought with a large enough effect in the repeat runs; inconclusive = weak or mixed curves; inactive = no such curve, though single readings can be large; an effect the other way counts as inactive or inconclusive;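 note: potency is the fitted concentration of half-maximal effect; compound exposure lasted 16 hr before ATP read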); details: RORgamma reporter cell line viability counter screen
# Procedure, shortened: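 CHO RORE-LUC/TET-ROR line, 1,000 cells/well, 37 C 5% CO2 5 hr; cpd or DMSO + doxycycline induction, 16 hr. CellTiter-Glo, 30 min RT, luminescence = ATP content.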
# [10] = qHTS assay for small molecule agonists of the antioxidant response element (ARE) signaling pathway measured by Nrf2-dependant transcriptional activity - cell viability counter screen (AID 720653; active = well fitted curve in the direction sought with a large enough effect in the repeat runs; inconclusive = weak or mixed curves; inactive = no such curve, though single readings can be large; an effect the other way counts as inactive or inconclusive; note: potency is the fitted concentration of half-maximal effect); details: ARE-bla HepG2 viability, CellTiter-Glo ATP luminescence, 16 h; max response: hits give low values
# Procedure, shortened: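 ARE-bla HepG2 cells (2,000/well) rested 5 hrs at 37C/5% CO2, then exposed to compounds in DMSO for 16 hrs. Viability was read in the same wells as intracellular ATP by luminescence, 30 min at room temperature after reagent addition.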
# [11] = qHTS assay for cell viability of HEK293 cells (AID 743288); details: ATP luminescence (CellTiter-Glo), 18 h; max response: hits give low values; note: potency is the fitted concentration of half-maximal effect; nearly all actives have a fitted effect of over 50% in size
# Procedure, shortened: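 Quantitative high-throughput screen: compounds were pinned onto parental HEK293 cells (2,000 per well) after a minimum 5 h settling at 37 C, incubated 18 h at 37 C, and intracellular ATP measured by luciferase luminescence.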
# [12] = qHTS assay for cell viability of the p53RE-bla HCT-116 cell line (AID 743292); note: potency is the fitted concentration of half-maximal effect; nearly all actives have a fitted effect of over 55% in size
# Procedure, shortened: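 ATP-based luminescence, 16 h compound exposure at 37 C, p53RE-bla HCT-116 cells at 4,000/well.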
# [13] = biological target: Furin (Homo sapiens) (UniProt P09958); assay: Furin counterscreen qHTS for Zika virus inhibitors (AID 1347149);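 note: purified recombinant full-length human furin enzyme at 5 nM; fluorescence gain from furin cutting a BOC-RVRR-AMC peptide substrate over 15 min; top concentration of the series differs between compounds; plate controls were no-inhibitor control for no effect and no-enzyme control for full effect; nearly all actives have a fitted effect of over 70% in size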
# Procedure, shortened: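 Counterscreen measures cleavage of 2 microM BOC-RVRR-AMC, below its ~15 microM Km, by 5 nM full-length human furin at pH 7.0 after a 15-min compound preincubation. Inhibition derives from the 15-min fluorescence increase at 37C.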
# [14] = ZIKV-mCherry secondary qHTS for Zika virus inhibitors (AID 1347158); note: top concentration of the series differs between compounds
# Procedure, shortened: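 Read-out is percent infection: mCherry-positive Vero cells (nuclear-proximal intensity >450 RFU, 3 SD above negative controls) counted by high-content imaging of Hoechst-stained, PFA-fixed wells after 48-72 h with ZIKV-mCherry at MOI 1 and compound.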
# [15] = system: Zika virus NS2B-NS3 protease (linked); assay: 384 well plate NINDS AMC confirmatory qHTS for Zika virus inhibitors (AID 1347163); note: potency is the fitted concentration of half-maximal effect; nearly all actives have a fitted effect of over 50% in size
# Procedure, shortened: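 Enzyme (5, 30 or 60 nM final) first met test compounds for ~15 min. The AMC-tagged peptide Ac-VKTGKR-AMC followed at 30 microM. Fluorescence was then recorded at 25 min and scaled against no-enzyme and no-inhibitor wells.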
# [16] = system: Zika virus NS2B-NS3 protease (linked construct); assay: 384 well plate NINDS Rhodamine confirmatory qHTS for Zika virus inhibitors (AID 1347164); note: potency is the fitted concentration of half-maximal effect; nearly all actives have a fitted effect of over 65% in size
# Procedure, shortened: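 Compounds are incubated about 15 minutes with linked protease (5, 30 or 60 nM final). Rhodamine 110-tagged Ac-LKRR substrate (10 microM final) is added and fluorescence measured after 25 minutes.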
# [17] = Vero cells viability qHTS for Zika virus inhibitors (AID 1347167); note: % is set by controls: 0 for no effect and ±100 for the full control effect
# Procedure, shortened: (§1)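 To flag cytotoxic protease inhibitors, viability is measured by ATP-dependent luminescence (CellTiter Glo) after cells attached overnight receive compound for 24 to 48 hours in DMEM with 4% FBS.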
# [18] = HepG2 cells viability qHTS for Zika virus inhibitors (AID 1347168); note: potency is the fitted concentration of half-maximal effect
# Procedure, shortened: as §1
# [19] = Tertiary RLuc qRT-PCR qHTS assay for Zika virus inhibitors (AID 1347169); note: potency is the fitted concentration of half-maximal effect; nearly all actives have a fitted effect of over 55% in size
# Procedure, shortened: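 Orthogonal cell-based infection assay using recombinant ZIKV-RLuc (Cambodian) in Vero cells; compound added prior to virus at MOI 1-2. Incubation lasts 48-72 hrs at 37 degrees C before live-cell Renilla substrate is added and luminescence measured.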
# [20] = qHTS assay for small molecule activators of the human pregnane X receptor (PXR) signaling pathway (AID 720659; call rule not given here; note: 0% is about no effect)
# Chain of Voltage-gated inwardly rectifying potassium channel KCNH2 (Homo sapiens) (Q12809 whole entry, looked up): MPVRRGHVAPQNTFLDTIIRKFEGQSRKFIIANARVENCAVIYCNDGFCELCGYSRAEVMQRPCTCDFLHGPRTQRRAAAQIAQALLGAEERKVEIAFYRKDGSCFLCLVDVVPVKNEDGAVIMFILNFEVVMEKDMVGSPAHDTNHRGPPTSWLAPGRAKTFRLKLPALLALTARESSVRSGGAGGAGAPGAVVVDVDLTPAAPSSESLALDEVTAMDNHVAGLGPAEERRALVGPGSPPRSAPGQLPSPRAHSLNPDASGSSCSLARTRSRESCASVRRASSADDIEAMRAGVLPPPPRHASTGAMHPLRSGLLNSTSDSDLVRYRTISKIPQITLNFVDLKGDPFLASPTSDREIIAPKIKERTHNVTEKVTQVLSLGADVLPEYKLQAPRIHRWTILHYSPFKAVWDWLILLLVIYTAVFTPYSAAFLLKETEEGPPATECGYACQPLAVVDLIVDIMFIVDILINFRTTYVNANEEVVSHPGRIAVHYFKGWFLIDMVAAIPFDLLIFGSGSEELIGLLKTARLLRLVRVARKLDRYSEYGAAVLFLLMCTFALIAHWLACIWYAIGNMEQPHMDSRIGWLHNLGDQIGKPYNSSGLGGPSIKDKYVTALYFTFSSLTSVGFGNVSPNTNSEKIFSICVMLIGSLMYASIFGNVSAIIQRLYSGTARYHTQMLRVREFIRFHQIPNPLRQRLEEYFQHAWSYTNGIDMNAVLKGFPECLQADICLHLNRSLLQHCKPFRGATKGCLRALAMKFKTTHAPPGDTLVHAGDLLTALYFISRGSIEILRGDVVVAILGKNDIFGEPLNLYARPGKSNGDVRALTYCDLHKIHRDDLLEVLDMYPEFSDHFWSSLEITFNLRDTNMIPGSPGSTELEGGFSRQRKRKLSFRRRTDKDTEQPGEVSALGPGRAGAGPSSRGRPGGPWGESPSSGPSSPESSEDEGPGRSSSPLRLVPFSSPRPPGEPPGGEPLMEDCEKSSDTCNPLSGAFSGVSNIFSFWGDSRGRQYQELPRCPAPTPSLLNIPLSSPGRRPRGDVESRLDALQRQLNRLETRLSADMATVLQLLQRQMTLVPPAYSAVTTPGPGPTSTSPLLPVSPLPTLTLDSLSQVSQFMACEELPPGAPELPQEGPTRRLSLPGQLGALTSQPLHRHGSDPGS
# Chain of Vitamin D3 receptor (Homo sapiens) (P11473 whole entry, looked up): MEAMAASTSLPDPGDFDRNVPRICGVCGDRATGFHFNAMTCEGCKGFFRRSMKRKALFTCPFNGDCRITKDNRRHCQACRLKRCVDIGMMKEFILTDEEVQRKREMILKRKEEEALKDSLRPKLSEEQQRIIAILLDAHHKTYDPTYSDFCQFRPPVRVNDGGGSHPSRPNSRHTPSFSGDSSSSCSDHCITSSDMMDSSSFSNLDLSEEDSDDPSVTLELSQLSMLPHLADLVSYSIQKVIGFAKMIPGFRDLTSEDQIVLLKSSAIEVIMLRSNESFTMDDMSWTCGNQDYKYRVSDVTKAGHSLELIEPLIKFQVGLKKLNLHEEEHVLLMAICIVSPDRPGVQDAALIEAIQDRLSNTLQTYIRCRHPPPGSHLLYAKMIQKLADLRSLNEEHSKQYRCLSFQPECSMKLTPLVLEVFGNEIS
# Chain of Estrogen receptor (Homo sapiens) (P03372 whole entry, looked up): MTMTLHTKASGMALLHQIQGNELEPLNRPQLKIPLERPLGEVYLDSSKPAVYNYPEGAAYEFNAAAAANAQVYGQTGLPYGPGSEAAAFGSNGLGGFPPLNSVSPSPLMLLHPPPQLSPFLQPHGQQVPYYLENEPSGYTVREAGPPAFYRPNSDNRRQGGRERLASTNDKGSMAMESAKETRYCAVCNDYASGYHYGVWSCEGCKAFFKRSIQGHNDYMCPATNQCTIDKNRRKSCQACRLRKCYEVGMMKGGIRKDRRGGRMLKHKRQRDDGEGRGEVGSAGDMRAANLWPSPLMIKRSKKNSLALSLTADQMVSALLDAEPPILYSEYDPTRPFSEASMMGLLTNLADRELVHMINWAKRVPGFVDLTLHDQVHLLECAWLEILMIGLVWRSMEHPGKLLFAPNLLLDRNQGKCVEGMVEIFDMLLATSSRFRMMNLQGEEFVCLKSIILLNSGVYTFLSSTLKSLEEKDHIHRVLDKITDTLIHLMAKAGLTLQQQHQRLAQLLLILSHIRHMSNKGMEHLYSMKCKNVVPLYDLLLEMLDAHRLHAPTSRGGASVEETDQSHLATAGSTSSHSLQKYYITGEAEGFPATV
# Chain of Nuclear receptor ROR-gamma (Homo sapiens) (P51449 whole entry, looked up): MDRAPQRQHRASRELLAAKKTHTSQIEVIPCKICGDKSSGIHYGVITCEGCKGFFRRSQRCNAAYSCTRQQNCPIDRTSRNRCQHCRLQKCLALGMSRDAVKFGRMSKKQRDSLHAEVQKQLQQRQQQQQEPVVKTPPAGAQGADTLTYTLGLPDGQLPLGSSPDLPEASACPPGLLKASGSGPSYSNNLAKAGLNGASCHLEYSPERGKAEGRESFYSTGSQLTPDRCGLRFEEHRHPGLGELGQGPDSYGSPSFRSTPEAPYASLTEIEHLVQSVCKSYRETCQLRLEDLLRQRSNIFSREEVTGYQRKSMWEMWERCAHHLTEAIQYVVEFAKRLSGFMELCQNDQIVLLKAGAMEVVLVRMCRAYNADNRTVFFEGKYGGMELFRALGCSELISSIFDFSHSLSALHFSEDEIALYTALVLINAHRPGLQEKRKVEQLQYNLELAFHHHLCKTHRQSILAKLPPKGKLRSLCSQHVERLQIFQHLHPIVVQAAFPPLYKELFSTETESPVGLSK
# Chain of Furin (Homo sapiens) (P09958 whole entry, looked up): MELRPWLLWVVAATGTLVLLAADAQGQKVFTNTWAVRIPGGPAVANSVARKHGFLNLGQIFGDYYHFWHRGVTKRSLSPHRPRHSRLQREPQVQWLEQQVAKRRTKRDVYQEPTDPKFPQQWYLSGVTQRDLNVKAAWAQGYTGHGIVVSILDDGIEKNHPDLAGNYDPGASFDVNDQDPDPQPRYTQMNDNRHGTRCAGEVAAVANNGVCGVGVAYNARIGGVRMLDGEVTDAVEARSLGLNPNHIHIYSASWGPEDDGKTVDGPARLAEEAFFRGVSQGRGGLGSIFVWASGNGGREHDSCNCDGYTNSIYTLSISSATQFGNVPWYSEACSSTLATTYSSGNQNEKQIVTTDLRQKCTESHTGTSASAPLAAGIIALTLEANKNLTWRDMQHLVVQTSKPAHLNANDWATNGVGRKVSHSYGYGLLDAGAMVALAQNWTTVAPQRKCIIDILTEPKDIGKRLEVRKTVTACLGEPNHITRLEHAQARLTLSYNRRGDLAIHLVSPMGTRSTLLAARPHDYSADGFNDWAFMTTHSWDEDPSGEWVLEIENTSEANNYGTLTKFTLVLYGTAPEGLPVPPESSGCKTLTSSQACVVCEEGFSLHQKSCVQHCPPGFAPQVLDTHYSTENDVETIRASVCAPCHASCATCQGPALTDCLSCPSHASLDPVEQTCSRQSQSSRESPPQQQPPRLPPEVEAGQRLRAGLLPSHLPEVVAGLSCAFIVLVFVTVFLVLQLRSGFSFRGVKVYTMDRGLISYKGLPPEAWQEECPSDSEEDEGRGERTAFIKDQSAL
# Chain of Peroxisome proliferator-activated receptor alpha (Homo sapiens) (Q07869 whole entry, looked up): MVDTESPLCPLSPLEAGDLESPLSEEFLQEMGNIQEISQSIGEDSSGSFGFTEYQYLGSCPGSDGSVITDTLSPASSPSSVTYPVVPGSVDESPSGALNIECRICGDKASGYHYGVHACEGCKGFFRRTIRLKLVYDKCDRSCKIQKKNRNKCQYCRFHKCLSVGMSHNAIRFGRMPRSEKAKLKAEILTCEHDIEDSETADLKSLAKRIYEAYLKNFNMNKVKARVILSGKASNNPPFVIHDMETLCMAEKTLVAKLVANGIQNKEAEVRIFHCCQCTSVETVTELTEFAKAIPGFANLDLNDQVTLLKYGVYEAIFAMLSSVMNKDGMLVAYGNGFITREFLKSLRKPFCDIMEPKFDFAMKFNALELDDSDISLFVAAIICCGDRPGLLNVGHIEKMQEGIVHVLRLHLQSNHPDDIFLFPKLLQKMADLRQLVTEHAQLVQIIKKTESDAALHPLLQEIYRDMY
smiles,measurement,setting,value
O=C1c2c(O)ccc([N+](=O)[O-])c2C(=O)c2c([N+](=O)[O-])ccc(O)c21,Potency,[1],14.1 µM [inconclusive] (active)
same,Potency,[2],22.4 µM (active)
same,Potency,[3],inactive
same,Potency,[4],5.31 µM (active)
same,Potency,[5],3.76 µM (active)
same,activation,[6],5.47%
same,max response,[7],-6.07%
same,Potency,[8],16.8 µM (active)
same,Potency,[9],33.5 µM (active)
same,Potency,[10],20 µM (active)
same,Potency,[11],39.8 µM (active)
same,Potency,[12],39.8 µM (active)
same,Potency,[13],inactive
same,Potency,[14],inactive
same,Potency,[15],100 µM (active)
same,Potency,[16],70.8 µM (active)
same,Potency,[17],inactive
same,Potency,[18],42.6 µM (active)
same,Potency,[19],13.5 µM (active)
same,outcome,[20],inactive
